Laboratory results as given in PubChem BioAssay AID1347416 (National Center for Advancing Translational Sciences (NCATS), 2020).
Out of some 4,100 compounds screened, about 1,600 (39%) were called active. Inconclusive results (about 25%) are left out. The list shows a part of the results. A number with no mark means an inactive call. Calls come from the whole dose curve; as a rule, active = well fitted inhibition curve with a large enough effect; inconclusive = small, poorly fitted or top-dose-only effect; inactive = no such curve, though single readings can be large or run the other way.

test: qHTS Validation assay for Inhibitors of Plasmodium falciparum Dd2 growth in vitro; note: nearly all actives have a fitted effect of over 70% in size; details: P. falciparum Dd2 in RBCs, SYBR Green growth, 72 h; series mostly up to 28.7 µM; activity change, negative = inhibition: at the top concentration
Description: Malaria, a parasitic disease spread to humans through the bite of a Plasmodium infected Anopheles mosquito, continues to be a global health burden affecting millions of people, with an estimated 228 million cases and 405,000 deaths in 2018. Concerns about safety and limitations of current antimalarial treatments strongly emphasize the need to develop new therapeutic options. The scarce number of chemotypes and validated drug targets with efficacy against the liver stage, have hindered development of new antimalarials. To address this, a chemoprophylactic drug discovery effort was conducted through a combined phenotypic high-throughput asexual blood stage and liver stage screen, providing a robust foundation to identify liver-stage active lead chemotypes. Compounds were initially screened against Plasmodium falciparum Dd2 strain parasites using a in vitro SYBRGreen-1 based 72 hr proliferation assay to identify novel chemotypes to advance to liver stage assays. NIH/NCATS Early Translation Branch Assay Submitter (PI): Anton Simeonov Ph.D.
[…] Assay Protocol: PROTOCOL TABLE (as described by Inglese et al., 2007) SEQUENCE No. (e.g., 1, 2, 3, etc.); PARAMETER (e.g., Cells, Incubation, Reagent, etc.); VALUE; DESCRIPTION SEQUENCE, Parameter, Description 1; Reagent; 3 uL complete malaria growth medium, 1536 TC treated Black clear bottom plate 2; Controls; 23 nL positive control artesunate (300 nM final) to column 1; Neutral control DMSO to columns 2-4 3; Compound; 23 nL of compounds in dose response concentration (29 uM to 0.5 nM final) 4; Reagent; 5 uL malaria infected red blood cells (2.5% hematocrit final, 0.3% parasitemia 5; Time; 72 hours at 37C (5% O2, 5% CO2, 90% N2; 95% Rh) 6; Reagent; 2 uL lysis buffer/SYBRGreen-1, 25 sec shake immediately following dispense 7; Time; ~16 hours at 37C (5% O2, 5% CO2, 90% N2; 95% Rh) 8; Detector; EnVision (PerkinElmer) bottom read at 485/14nm excitation and 535/25 nm emission NOTES (numbers refer to sequence above): 1; Complete Malaria Growth Media: 1X RPMI-1640 w/L-glutamine, 5.5g/L Albumax II, 367 uM Hypoxanthine, 25 mM HEPES, 0.25% Sodium Bicarbonate, 35 uM Gentamicin sulfate 2; Controls were added using the Kalypsis Pintool (Wako USA) equipped with 1536 pinhead 3; Compounds were added in a 7-point, titration with a high final concentration of 29 uM by Pintool from seven inter-plate titrations of library plates and two DMSO control plates at the beginning and end (see Yasgar et al., 2008). 4; Red blood cells infected with Plasmodium falciparum Dd2 parasites were used. 6; Lysis buffer: 20 mM Tris-HCl, 10 mM EDTA, 0.16% Saponin, 1.6% Triton-X, 10X SYBR Green. REFERENCE: Inglese J, Shamu CE, Guy RK. 2007. Reporting data from high-throughput screening of small-molecule libraries. Nat Chem Biol. doi:10.1038/nchembio0807-438 Yasgar A, Shinn P, Jadhav A, Auld D, Michael S, Zheng W, Austin CP, Inglese J, Simeonov A. 2008. Compound Management for Quantitative High-Throughput Screening. J Lab Autom 13:79-89. doi:10.1016/j.jala.2007.12.004
% is set by controls: 0 for no effect and ±100 for the full control effect; potency is the fitted concentration of half-maximal effect.

| Compound | Potency | activity change, negative = inhibition |
| --- | --- | --- |
| CCCc1cc(=O)oc2c(C)c(O)c(CN3CCCCC3)cc12 | 3.35 µM (active) |  |
| COc1cc2c(cc1O)CC[n+]1cc3c(OC)c(OC)ccc3cc1-2 | 7.5 µM (active) |  |
| O=C(c1ccc2nc[nH]c2c1)N1CCCC2(C1)Nc1cccnc1NC2=NC1CCCC1 (centres undefined) |  | 0% |
| CNC(=O)[C@H]1C[C@H](Oc2cccnc2)CN1S(=O)(=O)Cc1ccccc1F |  | 12.3% |
| Cc1ccc(NC(=O)c2c(C)oc3ccc(O)c(CN4CCCCCC4)c23)cc1 | 2.11 µM (active) |  |
| CCCc1noc(-c2ccn3c(CNC(=O)c4cccc(N(C)C)c4)nnc3c2)n1 |  | -28.6% |
| CC(C(=O)N1CCCN(c2cc(-c3ccc(Cl)cc3)[nH]n2)CC1)c1ccccc1 (centres undefined) |  | -15.7% |
| O=C(O)CCC(=O)Nc1ccc(-n2ccc(C(F)(F)F)n2)cc1 |  | 57% |
| O=C(Nc1cccc(F)c1)N1CCC(Oc2ncccc2C(=O)N2CCCCC2)C1 (centres undefined) |  | -19.9% |
| CCNC(=O)N1CCCCCC1CN1CCc2ccccc2C1 (centres undefined) |  | -9.47% |
| CCN(CC)C(=O)[C@@H]1CCCN1[C@H](Cc1ccccc1)C(=O)NC |  | 14.1% [at 43.1 µM] |
| COc1ccc(CCn2c(=N)c(C(=O)NCc3ccco3)cc3c(=O)n4cccc(C)c4nc32)cc1 | 1.68 µM (active) |  |
| COc1ccc(NC(=O)c2c(C)oc3ccc(O)c(CN4CCCC(C)C4)c23)cc1Cl (centres undefined) | 0.944 µM (active) |  |
| CN(C)CC1(O)CCC2(CCN(C(=O)c3nccc4ccccc34)CC2)CC1 |  | 6.94% |
| Cc1nc(-c2c3n(c(=O)n(Cc4ccc(OC(F)(F)F)cc4)c2=O)CCCCC3)no1 |  | -10.2% |
| CC(O)CNCCNCc1c(OCc2ccccc2)ccc2ccccc12 (centres undefined) | 8.41 µM (active) |  |
| COc1ccc(-n2nc(C(=O)NCC(=O)N3CCN(c4ccccc4OC)CC3)c3ccccc3c2=O)c(OC)c1 | 2.11 µM (active) |  |
| CC(=O)N1C[C@@H]2CCCN3CCC[C@@H]([C@H]23)[C@H]1CCCC(=O)Nc1ccccc1 |  | -1.67% |
| O=C(CSc1ncn[nH]1)Nc1ccnc2ccccc12 |  | 7.19% |
| CCOc1cc(C2NC(=O)c3c(sc4c3CCN(C)C4)N2)ccc1OC(=O)c1ccccc1Cl (centres undefined) |  | 28.3% |
| COc1cc2c(cc1OC)[C@H](C)N(C(=O)COc1ccccc1)CC2 |  | -6.38% |
| COc1ccc(-n2nc(C)c([C@@H]3C=C[C@@H](NCc4ccc(F)cc4)C3)c2C)cc1 | 1.37 µM (active) |  |
| COc1ccc(N(CC(=O)NCc2ccccc2)C(=O)CCC(=O)Nc2cc(C)ccn2)c(OC)c1 | 10.6 µM (active) |  |
| CC(Oc1ccc(Br)cc1)c1nc2c3ccccc3nc(=S)n2[nH]1 (centres undefined) |  | 12% |
| COc1ccc(C(=O)Nc2cccc(-c3nnc4n3CCCC4)c2)cc1F |  | -19% |

| Compound | Potency | activity change, negative = inhibition |
| --- | --- | --- |
| CCOc1c(OC)cccc1-c1nc2ccc(-c3ccc(OC)c(OC)c3OC)cc2o1 |  | -21.4% |
| COc1ccc(C(=O)N2CCC(n3cc(-c4nc(-c5ccccc5)no4)nn3)C2)cc1 (centres undefined) |  | -1.74% |
| Cc1nn2c(c1-c1ccccc1C(C)C)N(CCC(C)C)CCC2 | 2.17 µM (active) |  |
| O=C(c1ccccc1-c1ncc[nH]1)N1CC[C@@H](c2ccc3c(c2)OCO3)[C@H](O)C1 |  | 12.5% |
| Cc1cc(CN2CCC(CO)(Cc3ccccc3Cl)CC2)cc(C)c1O | 16.8 µM (active) |  |
| O=C(c1cccs1)N1CCC(n2cc(-c3nc(-c4ccccc4)no3)nn2)CC1 |  | -8.44% |
| CCOC(=O)c1ccc(Nc2nc(N)c3cc(OC)c(OC)cc3n2)cc1 | 1.88 µM (active) |  |
| Cc1cc(O)c(-c2ccnc3cc(-c4ccccc4)nn23)cc1Cl | 1.88 µM (active) |  |
| Oc1ccccc1Nc1nc(NCc2ccco2)c2ccccc2n1 | 2.99 µM (active) |  |
| O=C(c1ccc(F)cc1)N1CCC(c2nn(Cc3ccccc3)c(=O)[nH]2)CC1 |  | 38.4% |
| O=C(c1ccsc1)N1CC(n2cc(-c3ccccc3)nn2)C1 |  | 16.2% |
| Fc1ccc(-c2csc3ncnc(Cl)c23)cc1 | 3.35 µM (active) |  |
| COc1cccc(NC(=O)Nc2cccc(C(=O)O)c2)c1 |  | 27.9% |
| Cc1ccc(S(=O)(=O)Nc2ccc(-c3cn4ccc(C)cc4n3)cc2)cc1 | 6.68 µM (active) |  |
| O=C(NC1=C(Nc2ccc(Cl)cc2)C(=O)c2ccccc2C1=O)c1ccccc1 | 0.473 µM (active) |  |
| CN(C)c1ncnc2sc3c(c12)CCN(Cc1ccc2cc[nH]c2c1)C3 |  | -7.09% |
| COc1ccc(C(=O)N[C@@H]2CCC[C@@H]2C(=O)NCc2ccc(C)o2)cn1 |  | -6.41% |
| COc1cccc(OC)c1C(=O)NC(=S)Nc1ccc2c(c1)C(=O)N(C)C2=O | 0.944 µM (active) |  |
| COc1cccc(NC(=O)N[C@H]2[C@H](O)[C@@H](Oc3ccccc3)[C@@H]3OC[C@H]2O3)c1 |  | -19.2% [at 43.1 µM] |
| CC(C)(C)C1CCc2[nH]c3ccccc3c(=O)c2C1 (centres undefined) | 1.88 µM (active) |  |
| COC(=O)c1c(C(=O)OC)c(-c2ccc(C)cc2)n2c1CS(=O)(=O)C2 |  | -1.51% |
| CCn1nc(C)c(-c2cc(C(=O)NCCc3noc(-c4ccccc4)n3)no2)c1C |  | -0.509% |
| Cc1cccc(NC(=O)Cn2c(C)c(C#N)c3ccccc32)c1C | 5.96 µM (active) |  |
| CCOc1ccc(-c2nonc2NC(=O)COc2c(C)cc(C)cc2C)cc1OCC |  | 3.46% |
